The values that follow come from PubChem BioAssay (NCI).

Among the test systems are NCI-H23 lung; NCI-H322M lung; NCI-H460 lung; HOP-92 NSCLC; NCI-H522 lung; A549/ATCC NSCLC; 786-0 renal; COLO 205 colon; HOP-62 NSCLC.
What all share (experiment): NCI-60 one-dose screen, 48 h (100 = growth as untreated, 0 = no growth, -100 = all killed)
What all share (conditions): 10 µM unless noted

The panel holds about 83,000 compounds, 20% with a hit somewhere; the sample as a whole holds those more often.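 Single-concentration screen, 48 h exposure, 96-well plates. Endpoint: percent growth. Below 10 = active.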 A number with no mark means an inactive call. Calls of active or inactive are those of the source.

In the case of `COc1cc(-c2cc3ncccc3c3[nH]c(=O)c4cccnc4c23)cc(OC)c1OC`, the growth was 44.5% in the assay with NCI-H23 lung; 52.6% in the assay on NCI-H322M lung; 8.58% (active) in the assay with NCI-H460 lung; 30.6% in the assay with HOP-92 NSCLC; 34.3% in the assay on NCI-H522 lung; 23.8% in the assay on A549/ATCC NSCLC. For the same compound, the results for the growth in the assay with 786-0 renal and in the assay with COLO 205 colon were 24.7% and -18.6% (active), respectively.

`Oc1cccc2oc(=S)[nH]c12`: the growth in the assay with NCI-H23 lung was 104%; with NCI-H322M lung it was 128%; in the assay with HOP-62 NSCLC, 104%; with NCI-H460 lung it was 116%; with HOP-92 NSCLC, 102%; in the assay with NCI-H522 lung it was 101%. Also, the growth is 107% in the assay with A549/ATCC NSCLC, 106% in the assay on 786-0 renal and 117% in the assay on COLO 205 colon.

`COC(=O)[C@@H]1[C@H]2C[C@H]3c4[nH]c5cc(OC)ccc5c4CCN3C[C@@H]2C[C@H](OC(=O)/C=C/c2ccnc(OC)c2)[C@H]1OC`: the growth with NCI-H23 lung is 86.4%; with NCI-H322M lung it was 83.2%; in the assay with HOP-62 NSCLC, 87%; in the assay with NCI-H460 lung, 102%; with HOP-92 NSCLC it was 22.5%; in the assay with NCI-H522 lung it was 73.3%. For the same compound, the growth with A549/ATCC NSCLC is 89%; with 786-0 renal, 91.2%; in the assay on COLO 205 colon, 76.3%.

As to `c1ccc(-c2nc(Nc3ccc(-c4nc5ccccc5[nH]4)cc3)nc(N3CCOCC3)n2)cc1`, the growth is -59.1% (active) in the assay with NCI-H23 lung; -0.466% (active) in the assay on NCI-H322M lung; -64.5% (active) in the assay on HOP-62 NSCLC; -67.3% (active) in the assay with NCI-H460 lung; -66.3% (active) in the assay on HOP-92 NSCLC; -68.2% (active) with NCI-H522 lung. Besides, the growth was -68.4% (active) in the assay with A549/ATCC NSCLC, -88.9% (active) in the assay with 786-0 renal and -68.8% (active) with COLO 205 colon.

As for `COc1cnc2c(c1)C(=O)c1c-2n(CCCNC(C)C)c(=O)c2cc([N+](=O)[O-])ccc12`, the growth in the assay with NCI-H23 lung was -67.8% (active); in the assay on NCI-H322M lung it was -31.6% (active); in the assay on HOP-62 NSCLC, -53.2% (active); in the assay on NCI-H460 lung, -74.1% (active); with HOP-92 NSCLC, -80.1% (active); in the assay with NCI-H522 lung, -56.6% (active). The growth in the assay on A549/ATCC NSCLC was -65.5% (active); in the assay with 786-0 renal, -88.2% (active); in the assay with COLO 205 colon, -74.3% (active).

With `NS(=O)(=O)c1ccc(CCNC(=O)/C=C/c2ccc(Cl)cc2)cc1`, the growth in the assay on NCI-H23 lung is 107%; in the assay with NCI-H322M lung it was 107%; in the assay with HOP-62 NSCLC it was 97.5%; in the assay on NCI-H460 lung, 98%; in the assay on HOP-92 NSCLC, 100%; in the assay with A549/ATCC NSCLC, 95.9%. Moreover, the growth in the assay with 786-0 renal was 102%; with COLO 205 colon, 110%.

Turning to `CCCNc1nc(N(C)O)nc(N(C)O)n1`, the growth in the assay with NCI-H23 lung was 41.3%; in the assay with NCI-H322M lung, 41.5%; with HOP-62 NSCLC, 16.6%; with NCI-H460 lung, 11.5%; in the assay with HOP-92 NSCLC, 45.2%; with NCI-H522 lung, 37%. In addition, the growth with A549/ATCC NSCLC is 41.3%; with 786-0 renal, 7.79% (active); with COLO 205 colon, 9.94% (active).

`O=C1CN(c2ccccc2)C(=O)C1C(=O)Nc1ccc(Cl)c(Cl)c1` (stereo not drawn): the growth is 31.2% [100 µM] in the assay with NCI-H23 lung; 19.6% [100 µM] with NCI-H322M lung; 9.46% [100 µM] (active) in the assay on HOP-62 NSCLC; -2.82% [100 µM] (active) with NCI-H460 lung; 10.6% [100 µM] with HOP-92 NSCLC; 8.5% [100 µM] (active) in the assay with NCI-H522 lung. The values for the growth in the assay on A549/ATCC NSCLC, in the assay with 786-0 renal and in the assay with COLO 205 colon were 16.2% [100 µM], 0.0265% [100 µM] (active) and -23.1% [100 µM] (active), respectively.

For `C=C(C)[C@@H]1CC[C@]2(C(=O)OC)CC[C@]3(C)[C@H](CC[C@@H]4[C@@](C)(CC/C(N)=N/O)[C@H](C(=C)C)CC[C@]43C)[C@@H]12`, the growth in the assay on NCI-H23 lung is 107%; with NCI-H322M lung it was 105%; in the assay on NCI-H460 lung, 99.5%; with HOP-92 NSCLC it was 102%; with NCI-H522 lung, 95.4%; with A549/ATCC NSCLC, 91.8%. The figures for the growth with 786-0 renal and with COLO 205 colon were 94.7% and 107%, respectively.

Turning to `O=C1/C(=C\c2ccco2)SC(=S)N1CCc1ccc(O)cc1`, the growth in the assay on NCI-H23 lung was 101%; in the assay with NCI-H322M lung, 90.6%; in the assay on HOP-92 NSCLC it was 61.2%; in the assay with NCI-H522 lung, 68.9%; in the assay with A549/ATCC NSCLC it was 99.7%; in the assay with 786-0 renal it was 99.4%. The growth with COLO 205 colon is 126%.

Take `CC(C)C[C@@H](NC(=O)[C@@H](Cc1ccccc1)NC(=O)c1cnccn1)B1O[C@H]2[C@H](O)[C@@H](C(=O)NCCCC[C@@H]3NC(=O)[C@@H](Cc4ccccc4)NC(=O)[C@H](CC(=O)O)NC(=O)CNC(=O)[C@H](CCCN=C(N)N)NC3=O)O[C@@H](CN)[C@H]2O1`: the growth with NCI-H23 lung was -29.2% (active); in the assay with NCI-H322M lung it was 6.41% (active); with HOP-62 NSCLC, -50.5% (active); in the assay with NCI-H460 lung, -44.6% (active); with HOP-92 NSCLC, -70.4% (active); with NCI-H522 lung, -67.9% (active). The growth is -55.2% (active) in the assay on A549/ATCC NSCLC, -12.8% (active) in the assay with 786-0 renal and -81.1% (active) with COLO 205 colon.

Turning to `Cc1cc(C)nc(NC(N)=NCCc2ccccc2)n1`, the growth was 50.4% with NCI-H23 lung; 52.1% with NCI-H322M lung; 52.4% in the assay with HOP-62 NSCLC; 23.9% in the assay with NCI-H460 lung; 39.2% with HOP-92 NSCLC; 29.9% with NCI-H522 lung. In addition, the growth with A549/ATCC NSCLC was 33.1%; in the assay with 786-0 renal it was 50.1%; with COLO 205 colon it was 40.1%.

Turning to `CN(C)c1ccc(C(=O)c2ccc(N(C)C)c(N)c2)cc1N`, the growth is 40% with NCI-H23 lung; 49.3% in the assay with NCI-H322M lung; 53% in the assay on HOP-62 NSCLC; 13.5% in the assay on NCI-H460 lung; 91% with HOP-92 NSCLC; 49.2% in the assay with NCI-H522 lung. Moreover, the growth is 56% in the assay with A549/ATCC NSCLC, 42.4% in the assay with 786-0 renal and 21.3% with COLO 205 colon.

Consider `C=C(C)[C@@H]1CC[C@]2(/C=N/Nc3ccncc3)CC[C@]3(C)[C@H](CC[C@@H]4[C@@]5(C)CCCNC(C)(C)[C@@H]5CC[C@]43C)[C@@H]12`, for which the growth in the assay with NCI-H23 lung is 85.9%; in the assay with NCI-H322M lung it was 102%; in the assay on HOP-62 NSCLC, 94.7%; in the assay on NCI-H460 lung it was 86.6%; in the assay with HOP-92 NSCLC, 55.6%; in the assay on NCI-H522 lung, 94.8%. The growth in the assay with A549/ATCC NSCLC is 78%; in the assay with 786-0 renal it was 99.8%; with COLO 205 colon, 42.2%.

For the compound `Cc1cc(C=O)c(C)c2c1[nH]c1ccccc12`, the growth was 98.5% with NCI-H23 lung; 97.7% in the assay on NCI-H322M lung; 103% in the assay with HOP-62 NSCLC; 76.1% in the assay with NCI-H460 lung; 88.7% with HOP-92 NSCLC; 88.5% in the assay with NCI-H522 lung. Further, the results for the growth with A549/ATCC NSCLC, in the assay on 786-0 renal and in the assay with COLO 205 colon were 99.2%, 100% and 110%, respectively.

Consider `Cc1[c-]onc1C.Cc1[c-]onc1C.[Ag].[Ag].[NH-]S(=O)(=O)c1ccc(N=Nc2cc(N=Nc3ccc(S([NH-])(=O)=O)cc3)c3c(NC(=O)C(Cl)Cl)cccc3c2OC(=O)C(Cl)Cl)cc1`, for which the growth in the assay with NCI-H23 lung is 94.8%; with NCI-H322M lung it was 96%; in the assay with HOP-62 NSCLC, 84.7%; in the assay with NCI-H460 lung it was 57.3%; in the assay with HOP-92 NSCLC, 6.01% (active); in the assay with NCI-H522 lung, -85.7% (active). For the same compound, the growth in the assay on A549/ATCC NSCLC was 80.5%; in the assay with 786-0 renal, 104%; with COLO 205 colon, -46.9% (active).

For `Cn1c(=O)c2c(ncn2CCC(=O)Nc2ccc(F)cc2)n(C)c1=O`, the growth in the assay with NCI-H23 lung is 100%; with NCI-H322M lung it was 105%; in the assay on HOP-62 NSCLC, 92.6%; in the assay on NCI-H460 lung, 108%; with HOP-92 NSCLC, 95.5%; in the assay on NCI-H522 lung, 90.3%. Moreover, the growth was 89.5% in the assay with A549/ATCC NSCLC, 95.1% with 786-0 renal and 108% in the assay with COLO 205 colon.

Turning to `Cc1ccc(C)c2c1CCC2C(C)C` (stereo not drawn), the growth with NCI-H23 lung was 91.9%; with NCI-H322M lung it was 97.9%; with HOP-62 NSCLC, 101%; in the assay on NCI-H460 lung, 105%; with HOP-92 NSCLC it was 93.6%; in the assay with NCI-H522 lung, 94.8%. Further, the growth in the assay with A549/ATCC NSCLC is 87.2%; in the assay on 786-0 renal, 98.7%; in the assay with COLO 205 colon, 104%.

As to `CC(C)(C)c1ccc(OP(=S)(N/N=C/c2ccccc2O)Oc2ccc(C(C)(C)C)cc2)cc1`, the growth is 58.1% in the assay with NCI-H23 lung; 76.3% in the assay on NCI-H322M lung; 91.7% with HOP-62 NSCLC; 70.6% in the assay with HOP-92 NSCLC; 12.1% in the assay with NCI-H522 lung; 56.7% with A549/ATCC NSCLC. Further, the values for the growth with 786-0 renal and with COLO 205 colon were 68.6% and 79.7%, respectively.

Regarding `O=C(NCN1C(=O)c2cccc3cccc(c23)C1=O)N1CCC(Cc2ccccc2)CC1`, the growth in the assay with NCI-H23 lung is 93.9%; with NCI-H322M lung, 105%; with HOP-62 NSCLC, 94%; in the assay with NCI-H460 lung, 103%; in the assay with HOP-92 NSCLC it was 70%; in the assay on NCI-H522 lung, 77.9%. Further, the growth with A549/ATCC NSCLC is 89.8%; in the assay with 786-0 renal, 102%; in the assay on COLO 205 colon, 97.5%.

Turning to `CCC1C(=O)COC1=O` (stereo not drawn), the growth in the assay with NCI-H23 lung was 95.7%; with NCI-H322M lung it was 104%; in the assay on HOP-62 NSCLC, 77.1%; in the assay on NCI-H460 lung, 105%; in the assay on HOP-92 NSCLC, 80.6%; in the assay with NCI-H522 lung, 77.7%. Further, the growth in the assay with A549/ATCC NSCLC is 64.1%; in the assay with 786-0 renal it was 101%; with COLO 205 colon, 100%.
